Source: PubChem BioAssay (several laboratories)
In the library only some 27% were active in any assay of this set; here they are far more common.
CYP2C19 inhib = inhibitors of human CYP2C19 | P33261 | CYP2C19 Supersomes, luciferin-H EGE luminescence, 30 min | inhibition, % at 5 µM | hit rate 21% among 96,000 | AID 778;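 active = CYP2C19 inhibition above a set limit at 5 µM in the primary screen, cut at about 50% in these data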;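 also: plate controls were negative control wells for no effect and 2.5 mM tranylcypromine positive control for full effect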
CYP2C19 activ = cytochrome P450 2C19 (human) activation | activation factor at 5 µM | 96,000 tested, under 10 active | recombinant CYP2C19, luciferin-H EGE luminescence; active compounds read high; 0 = fully inhibited enzyme, 1 = untreated enzyme;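 active = activation factor of at least 2 at 5 µM in the primary screen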;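 also: 0 = wells with 2.5 mM tranylcypromine and 1 = vehicle-only wells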
sEH act = increases human soluble epoxide hydrolase activity; purified human sEH enzymatic activity, activator screen; P34913; hit rate 0.04% among 91,000; activation, % at 2 µM; in the data active = activation above about 37%
sEH inh = inhibitors of human soluble epoxide hydrolase | P34913 | recombinant human sEH enzymatic activity assay | inhibition, % at 2 µM | hit rate 0.34% among 91,000 | AID 707; in the data active = inhibition above about 80%
CYP2C9 act = increases human cytochrome P450 2C9 activity | recombinant CYP2C9, luciferin-H conversion, luminescence; active compounds read high; factor 1 = untreated enzyme, 0 = blocked | P11712 | activation factor at 5 µM | hit rate 1.4% among 96,000 | AID 1024;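 active = activation factor of 2 or more for CYP2C9 at a 5 µM dose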;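 also: 0 = sulfaphenazole-blocked wells and 1 = vehicle-only wells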
Target sequence (P11712 whole entry, looked up): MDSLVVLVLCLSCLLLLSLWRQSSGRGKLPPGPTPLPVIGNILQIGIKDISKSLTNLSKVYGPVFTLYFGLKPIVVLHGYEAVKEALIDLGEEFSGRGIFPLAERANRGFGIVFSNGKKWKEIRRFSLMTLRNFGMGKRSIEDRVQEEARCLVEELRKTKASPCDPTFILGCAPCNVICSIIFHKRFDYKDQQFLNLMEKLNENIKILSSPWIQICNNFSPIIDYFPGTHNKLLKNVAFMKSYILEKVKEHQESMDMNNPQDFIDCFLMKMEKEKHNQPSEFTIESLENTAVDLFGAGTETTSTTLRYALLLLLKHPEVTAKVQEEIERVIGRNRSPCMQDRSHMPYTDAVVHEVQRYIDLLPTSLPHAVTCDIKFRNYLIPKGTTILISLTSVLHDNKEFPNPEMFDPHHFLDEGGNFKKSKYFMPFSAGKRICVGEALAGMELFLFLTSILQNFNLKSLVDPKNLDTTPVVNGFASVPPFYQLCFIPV
CYP2C9 inh = blocks human cytochrome P450 2C9. P11712. inhibition, % at 5 µM. AID 777. CYP2C9 Supersomes, luciferin-H conversion, luminescence. hit rate 20% among 96,000;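 active = blocking of liver enzyme CYP2C9 beyond about 50% at 5 µM, limit read from the data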
Numbers without * were called inactive; · = no result shown.

SMILES	CYP2C19 inhib	CYP2C19 activ	sEH act	sEH inh	CYP2C9 act	CYP2C9 inh
COc1ccc(C(c2nnnn2C2CCCC2)N2CCN(c3ccccc3)CC2)cc1 (configuration not stated)	·	·	-5	10	·	·
COc1ccccc1-n1cnnc1SC1CCOC1=O (configuration not stated)	11	0.9	-6	4	0.7	34
COc1ccccc1C(=O)Nc1ccc(N2CCN(S(C)(=O)=O)CC2)cc1	53*	0.5	7	-8	1.8	-81
O=c1cc(CSc2nnnn2-c2ccccc2)[nH]c2[nH]n(-c3ccccc3)c(=O)c12	5	0.9	9	-12	0.4	56*
COc1cccc(C2NC(CCSC)(C(=O)O)C3C(=O)N(C(C)C)C(=O)C23)c1O (configuration not stated)	-15	1.1	-2	4	1	-2
Cc1ccccc1-c1nc(CS(=O)CC(=O)NCc2ccccc2)c(C)o1 (configuration not stated)	78*	0.2	·	·	0.2	76*
CCn1c(C(=O)N2CCCC(C(=O)O)C2)cc2sccc21 (configuration not stated)	·	·	-2	2	·	·
CC1=CC(C)(C)n2c(O)c(C3=NC(=S)NC3=O)c3cc(OC(=O)c4cccc5ccccc45)cc1c32	-10	1.1	0	4	1	-3
CCOC(=O)c1sc(=S)sc1SCc1cccc(C(F)(F)F)c1	53*	0.5	6	-3	0	97*
COC(=O)/C(C#N)=C1/SC=C(C)N1c1ccccc1	2	1	2	1	1.2	-16
COc1ccc2c(c1)CCC(C)N2S(=O)(=O)c1ccc(C2CNC(=O)C2)cc1 (configuration not stated)	·	·	-5	8	·	·
Cc1nn(-c2ccccc2)c(Oc2ccc(F)cc2)c1/C=N/n1cnnc1	56*	0.4	13	-12	0.4	60*
COc1ccccc1/C=C/C=N/N1CCN(Cc2ccc(Cl)cc2)CC1	52*	0.5	-12	14	1.2	-19
COC(=O)c1ccc(S(=O)(=O)NCc2cccc(OC)c2)n1C	60*	0.4	10	-10	0.7	28
O=C(O)c1ccc2c(c1)C(=O)N(Cc1ccc3c(c1)OCO3)C2=O	4	1	15	-12	1	1
COc1ccc(OCCOCCN2CCc3ccccc3C2)cc1	59*	0.4	0	2	0.9	7
O=C(NCC(c1cccnc1)N1CCN(c2ccc(F)cc2)CC1)C1CCCCC1 (configuration not stated)	36	0.6	-4	4	0.8	22
CCCn1cnc2c(c1=O)c1nc3ccccc3nc1n2Cc1ccccc1OC	9	0.9	-1	4	0.9	13
COc1ccc2nc(SCC(N)=O)[nH]c2c1	-13	1.1	26	-29	1.2	-16
O=C(Nc1ccon1)c1cccc(C(F)(F)F)c1	39	0.6	·	·	1	2
Cc1ccc(NC(=O)CN2CCC(C(=O)c3ccc4c(c3)OCCO4)CC2)cc1	85*	0.2	-18	19	0.5	49
O=C(CSc1nc(-c2ccccc2)c(-c2ccccc2)[nH]1)NCCN1C(=O)CSC1=O	63*	0.4	1	0	0.7	34
COc1cc(CNCc2ccccn2)ccc1OCC(N)=O	8	0.9	4	-3	1	-3
CC(C)NC(=O)CSc1nc2ccccc2n1CC(=O)N1CCc2ccccc21	72*	0.3	18	-16	0.1	95*
C=CCNc1oc(/C=C/c2ccccc2)nc1C#N	68*	0.3	15	-13	0.3	74*
SMILES	CYP2C19 inhib	CYP2C19 activ	sEH act	sEH inh	CYP2C9 act	CYP2C9 inh
COc1cc(CCC(=O)Nc2cc(Cl)ccc2N2CCN(C)CC2)cc(OC)c1OC	64*	0.4	-11	13	0.5	46
CCc1ccc(C(=O)NCC2COc3ccccc3O2)o1 (configuration not stated)	92*	0.1	·	·	0.4	58*
Cc1cccnc1-n1c(CCN2C(=O)c3ccccc3C2=O)nc2ccccc2c1=O	38	0.6	-4	4	0.9	7
COc1ccc(S(=O)(=O)NCc2ccccn2)c(Cl)c1Cl	88*	0.1	-9	7	2*	-103
COc1cc(C)nc(N2CCC(C(=O)NC3CCCCC3)CC2)n1	46	0.5	-64	65	0.7	28
O=C(CCS(=O)(=O)c1cccc2nonc12)NCCc1ccccc1	53*	0.5	·	·	1	3
COCCOc1cc(-n2ccnc2SC)c(Cl)cc1Cl	68*	0.3	-3	4	0.9	14
Cc1ccc(Cn2nnc3c(=O)n(CC(=O)N4CCN(c5ccccc5)CC4)cnc32)cc1	38	0.6	1	0	0.9	6
CCC(C)NC(=O)CCNS(=O)(=O)c1ccc(Br)cc1 (configuration not stated)	49	0.5	·	·	2.2*	-116
O=C(Nc1cccc(-c2nnc(-c3ccccc3)o2)c1)c1ccco1	14	0.9	·	·	0.8	23
O=C(COC(=O)c1cc(=O)[nH]c2ccccc12)NC(=O)NC1CCCCC1	9	0.9	-66	67	0.5	53*
Nc1nonc1C(=Nc1ccccc1)NO	9	0.9	7	-9	0.9	7
COc1ccccc1-c1cc(C(=O)NC(C)C)no1	16	0.8	-10	10	4*	-300
Cn1c(=O)[nH]c(=O)c2c1nc(N1CCOCC1)n2CCSc1nc2ccccc2[nH]1	-22	1.2	5	-3	1.1	-6
CC1Oc2ccccc2N(CC(=O)c2ccccc2)C1=O (configuration not stated)	46	0.5	12	-16	0.8	19
CC12CC3CC(C)(C1)CC(C(=O)NC1=NCCS1)(C3)C2	58*	0.4	1	-1	1.1	-9
CC1=C(C(=O)Nc2ccccc2)C(c2ccncc2)C(C#N)=C(SCC(=O)NC(C)C)N1 (configuration not stated)	78*	0.2	3	0	0.4	65*
COc1ccc(C(=O)c2ccc(OC)c(OC)c2)cc1	37	0.6	-6	2	1.7	-65
COc1ccc(C(=O)NCCn2ccc3ccccc32)cc1	78*	0.2	-9	9	1.2	-20
COC(=O)c1ccc(NC(=O)c2ccc3c(c2)OCO3)cc1	0	1	-11	14	1	-2
Cc1sc2nc(CN3CCN(S(=O)(=O)c4cccc5nonc45)CC3)[nH]c(=O)c2c1C	-6	1.1	-6	5	1	1
CCOC(=O)c1cnc(-n2nc(C)cc2C)nc1NCCO	18	0.8	9	-10	1	2
O=C(CN(c1ccccc1F)S(=O)(=O)c1ccccc1)NC1CCCCCC1	-11	1.1	-59	59	0.5	52*
Cc1ccc(OCC(=O)Nc2ccc(N3CCCC3)cc2)cc1C	-13	1.1	0	-2	1.1	-12
N#CCCn1nnc(-c2ccccc2F)n1	-1	1	1	1	1.1	-9
